Test results from the supplement of paper PMC4371806.
Whole data set: some 1,600 compounds, median “plate-normalized OD600 growth (mean of duplicates)” near 0.31, cut for the lowest 2% near 0.23. Many of the other results were omitted from the sample, so the lowest values are more common in it than they were.

Test system: Escherichia coli BW25113
Test: plate-normalized OD600 growth (mean of duplicates) (OD600 (normalized)); higher = more growth (less inhibition)
Settings: 10 µM
Procedure: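 E. coli BW25113 in LB (100 µl, 96-well, no shaking) was exposed to 10 µM of each compound (here the ChemBridge subset of a ~30,000-member library) and grown at 37°C for 24 h or 15°C for 48 h, in duplicate. Growth was read as OD600 and the duplicate ODs were normalized across screening plates to correct plate-to-plate variation.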

Structure (SMILES): CC(C)CS(=O)(=O)c1cccs1
- plate-normalized OD600 growth (temperature: 15°C, 48 h): 0.253
- plate-normalized OD600 growth (temperature: 37°C, 24 h): 0.616

Structure (SMILES): Cc1cc(=O)[nH]c(SCC(=O)Nc2ccc(Br)cc2)c1C#N
- plate-normalized OD600 growth (temperature: 15°C, 48 h): 0.214
- plate-normalized OD600 growth (temperature: 37°C, 24 h): 0.594

Structure (SMILES): CCOC(=O)N1CCN(Cc2cc(C)ccc2C)CC1
- plate-normalized OD600 growth (temperature: 15°C, 48 h): 0.266
- plate-normalized OD600 growth (temperature: 37°C, 24 h): 0.646

Structure (SMILES): CCOc1ccccc1N1CCN(C(=O)c2ccccc2C)CC1
- plate-normalized OD600 growth (temperature: 15°C, 48 h): 0.287
- plate-normalized OD600 growth (temperature: 37°C, 24 h): 0.646

Structure (SMILES): CCN(CC)CCN(C)Cc1cccc([N+](=O)[O-])c1
- plate-normalized OD600 growth (temperature: 15°C, 48 h): 0.245
- plate-normalized OD600 growth (temperature: 37°C, 24 h): 0.601

Structure (SMILES): Cc1onc(-c2ccccc2Cl)c1C(=O)NCc1ccc2c(c1)OCO2
- plate-normalized OD600 growth (temperature: 15°C, 48 h): 0.261
- plate-normalized OD600 growth (temperature: 37°C, 24 h): 0.619

Structure (SMILES): O=C1CCCc2c1nc(-c1ccccc1)n2O
- plate-normalized OD600 growth (temperature: 15°C, 48 h): 0.272
- plate-normalized OD600 growth (temperature: 37°C, 24 h): 0.662

Structure (SMILES): CCCCOc1ccc(CN2CCN(CCOCCO)CC2)cc1
- plate-normalized OD600 growth (temperature: 15°C, 48 h): 0.216
- plate-normalized OD600 growth (temperature: 37°C, 24 h): 0.626

Structure (SMILES): O=[N+]([O-])c1ccc(CNC2CCCC2)cc1
- plate-normalized OD600 growth (temperature: 15°C, 48 h): 0.254
- plate-normalized OD600 growth (temperature: 37°C, 24 h): 0.621

Structure (SMILES): COc1ccccc1NS(=O)(=O)c1ccc(C(C)(C)C)cc1
- plate-normalized OD600 growth (temperature: 15°C, 48 h): 0.254
- plate-normalized OD600 growth (temperature: 37°C, 24 h): 0.618

Structure (SMILES): Cc1cc(C)n(C(=O)c2ccccc2Br)n1
- plate-normalized OD600 growth (temperature: 15°C, 48 h): 0.226
- plate-normalized OD600 growth (temperature: 37°C, 24 h): 0.655

Structure (SMILES): COc1ccc(NC(=O)c2ccccc2OC)cc1OC
- plate-normalized OD600 growth (temperature: 15°C, 48 h): 0.248
- plate-normalized OD600 growth (temperature: 37°C, 24 h): 0.615

Structure (SMILES): N#CSCCCCOc1ccccc1Cl
- plate-normalized OD600 growth (temperature: 15°C, 48 h): 0.251
- plate-normalized OD600 growth (temperature: 37°C, 24 h): 0.605

Structure (SMILES): Cn1c(C=O)nc2cc([N+](=O)[O-])ccc21
- plate-normalized OD600 growth (temperature: 15°C, 48 h): 0.241
- plate-normalized OD600 growth (temperature: 37°C, 24 h): 0.625

Structure (SMILES): c1ccc(CCN2CCN(c3ccccc3)CC2)cc1
- plate-normalized OD600 growth (temperature: 15°C, 48 h): 0.227
- plate-normalized OD600 growth (temperature: 37°C, 24 h): 0.62

Structure (SMILES): Cc1cc(C)c(C2C(C#N)=C(N)Oc3n[nH]c(C)c32)c(C)c1 (stereo unspecified)
- plate-normalized OD600 growth (temperature: 15°C, 48 h): 0.218
- plate-normalized OD600 growth (temperature: 37°C, 24 h): 0.621

Structure (SMILES): CC(C)(C)c1ccccc1OCCCSC#N
- plate-normalized OD600 growth (temperature: 15°C, 48 h): 0.233
- plate-normalized OD600 growth (temperature: 37°C, 24 h): 0.622

Structure (SMILES): COC(=O)Nc1ccc(S(=O)(=O)N2CCCCC2)cc1
- plate-normalized OD600 growth (temperature: 15°C, 48 h): 0.238
- plate-normalized OD600 growth (temperature: 37°C, 24 h): 0.599

Structure (SMILES): CC(=O)NC(Cc1ccccc1)Cc1ccccc1
- plate-normalized OD600 growth (temperature: 15°C, 48 h): 0.248
- plate-normalized OD600 growth (temperature: 37°C, 24 h): 0.608

Structure (SMILES): O=C(COc1ccc(Cl)cc1Cl)Nc1ccc(C(=O)O)cc1
- plate-normalized OD600 growth (temperature: 15°C, 48 h): 0.261
- plate-normalized OD600 growth (temperature: 37°C, 24 h): 0.618

Structure (SMILES): O=C(c1ccco1)N1CCN(c2ccc([N+](=O)[O-])cc2)CC1
- plate-normalized OD600 growth (temperature: 15°C, 48 h): 0.244
- plate-normalized OD600 growth (temperature: 37°C, 24 h): 0.617

Structure (SMILES): Nc1ccc(Br)cc1-c1nc2ccccc2[nH]c1=O
- plate-normalized OD600 growth (temperature: 15°C, 48 h): 0.254
- plate-normalized OD600 growth (temperature: 37°C, 24 h): 0.608

Structure (SMILES): COc1ccc(OC)c(Nc2nc(C)c(C(C)=O)s2)c1
- plate-normalized OD600 growth (temperature: 15°C, 48 h): 0.272
- plate-normalized OD600 growth (temperature: 37°C, 24 h): 0.646

Structure (SMILES): COc1cccc(Nc2nc(-c3ccc(OC)c(F)c3)cs2)c1
- plate-normalized OD600 growth (temperature: 15°C, 48 h): 0.245
- plate-normalized OD600 growth (temperature: 37°C, 24 h): 0.609

Structure (SMILES): COc1cc(C(=O)n2c(C)nc3ccccc32)cc(OC)c1OC
- plate-normalized OD600 growth (temperature: 15°C, 48 h): 0.246
- plate-normalized OD600 growth (temperature: 37°C, 24 h): 0.616

Structure (SMILES): CCOc1ccc(NC(=O)CC2Nc3ccccc3NC2=O)cc1 (stereo unspecified)
- plate-normalized OD600 growth (temperature: 15°C, 48 h): 0.273
- plate-normalized OD600 growth (temperature: 37°C, 24 h): 0.648

Structure (SMILES): CN(C)/C=C/c1c(C=O)c2cc([N+](=O)[O-])ccc2n1C
- plate-normalized OD600 growth (temperature: 15°C, 48 h): 0.238
- plate-normalized OD600 growth (temperature: 37°C, 24 h): 0.596

Structure (SMILES): CC(c1ccccc1)N1CCC(=O)C2=C1CCCC2 (stereo unspecified)
- plate-normalized OD600 growth (temperature: 15°C, 48 h): 0.241
- plate-normalized OD600 growth (temperature: 37°C, 24 h): 0.604

Structure (SMILES): Fc1ccc(CN2CCN(c3ncccn3)CC2)cc1
- plate-normalized OD600 growth (temperature: 15°C, 48 h): 0.253
- plate-normalized OD600 growth (temperature: 37°C, 24 h): 0.629

Structure (SMILES): CN1CCC(NCc2ccccc2F)CC1
- plate-normalized OD600 growth (temperature: 15°C, 48 h): 0.212
- plate-normalized OD600 growth (temperature: 37°C, 24 h): 0.645

Structure (SMILES): O=C(c1sc2ccccc2c1Cl)N1CCN(CCN2C(=O)C3C4C=CC(C4)C3C2=O)CC1 (stereo unspecified)
- plate-normalized OD600 growth (temperature: 15°C, 48 h): 0.243
- plate-normalized OD600 growth (temperature: 37°C, 24 h): 0.611

Structure (SMILES): N#CC1=C(SCC(=O)Nc2ccc(Br)cc2)NC(=O)C(C#N)C12CCCCC2 (stereo unspecified)
- plate-normalized OD600 growth (temperature: 15°C, 48 h): 0.257
- plate-normalized OD600 growth (temperature: 37°C, 24 h): 0.604

Structure (SMILES): CN1CCCN(CC2CC3C=CC2C3)CC1 (stereo unspecified)
- plate-normalized OD600 growth (temperature: 15°C, 48 h): 0.225
- plate-normalized OD600 growth (temperature: 37°C, 24 h): 0.656

Structure (SMILES): CCC(CO)NC1=C([N+](=O)[O-])C(=O)CC(C)(C)C1 (stereo unspecified)
- plate-normalized OD600 growth (temperature: 15°C, 48 h): 0.282
- plate-normalized OD600 growth (temperature: 37°C, 24 h): 0.666

Structure (SMILES): CCOC(=O)N1CCN(Cc2c(F)cccc2F)CC1
- plate-normalized OD600 growth (temperature: 15°C, 48 h): 0.263
- plate-normalized OD600 growth (temperature: 37°C, 24 h): 0.656

Structure (SMILES): O=[N+]([O-])c1ccc(N2CCN(Cc3cccs3)CC2)cc1
- plate-normalized OD600 growth (temperature: 15°C, 48 h): 0.22
- plate-normalized OD600 growth (temperature: 37°C, 24 h): 0.599

Structure (SMILES): COc1ccc(C)cc1NCc1ccc(SC)cc1
- plate-normalized OD600 growth (temperature: 15°C, 48 h): 0.282
- plate-normalized OD600 growth (temperature: 37°C, 24 h): 0.644

Structure (SMILES): CCSc1sc(SC#N)cc1SC#N
- plate-normalized OD600 growth (temperature: 15°C, 48 h): 0.207
- plate-normalized OD600 growth (temperature: 37°C, 24 h): 0.614
